Reference: PubChem BioAssay AID2314 (National Center for Advancing Translational Sciences (NCATS), 2010)
Hit rate of the full screen: of about 300,000 compounds, about 37,000 (12%) were called active. The sample as a whole holds a higher share of actives than the screen did. Values without a mark were called inactive. No stated cut-off is given here; in the data, active means max response mostly above about 13% (no sharp cut-off); inactive means mostly below about 14%.

Experiment: Cycloheximide Counterscreen for Small Molecule Inhibitors of Shiga Toxin; further: read at 38.3 µM for the half of the compounds with a filed dose; 0% is about no effect
Details: cell reporter, cycloheximide protein synthesis inhibition counterscreen; stronger effect = higher value

| SMILES | max response |
| --- | --- |
| CCO[C@@H]1OC(C(=O)NC2CC2)=C[C@H](C)[C@H]1CCCO | -1.17% |
| COc1cccc2cc(C(=O)NCc3ccc(C)cc3)c(=N)oc12 | 3.84% |
| COc1ccc(NC(=O)CCCC2CCCCC2)c(OC)c1 | 31.1% (active) |
| Cc1nc(C)c(-c2csc(NCCc3ccccc3)n2)s1 | 13.4% (active) |
| COc1nc(NCc2ccc(Cl)cc2)nc(OC)n1 | 9.12% |
| O=C(CN1C(=O)/C(=C\c2ccccc2F)SC1=S)Nc1nc2ccccc2s1 | 47.4% (active) |
| COc1ccc(CCNC(=O)CCNS(=O)(=O)c2cc(Br)cnc2N)cc1OC | 13.2% |
| Cn1c(=O)c2ccccc2n(CC(=O)Nc2ccc3c(c2)OCCO3)c1=O | -8.73% |
| COCCNc1ccc(-c2n[nH]c(=O)c3ccccc23)cc1[N+](=O)[O-] | -0.883% |
| COc1ccccc1CNC(=O)c1ccc(CS(=O)(=O)c2ccccc2)o1 | -1.73% |
| CCOc1ccc(NC(=S)NC(=O)/C=C/c2ccc(OC)cc2)c([N+](=O)[O-])c1 | 9.22% |
| COc1ccc(NC(=O)CCCC(=O)c2ccccc2)cc1 | 12% |
| Cc1cc2c(c(=O)n1Cc1ccccc1)C1O[C@](CCCCN3C(=O)c4ccccc4C3=O)(Cc3ccccc31)O2 | -2.41% |
| c1csc(-c2nnc(COc3ncnc4sccc34)o2)c1 | -1.52% |
| CC(C(=O)N=Nc1c(O)n(C)c2ccc(Br)cc12)n1cnc2ccccc2c1=O (stereo not drawn) | 1.79% |
| O=C(CNC(=O)c1ccc(-c2ccccc2)cc1)OCc1ccc(Cl)cc1 | -0.931% |
| Cc1cccc(NC(=O)N2CCCCCC2)c1C | 8.83% |
| Cc1cc(C(F)F)n2nc(C(=O)Nc3ccc(S(=O)(=O)NC45CC6CC(CC(C6)C4)C5)cc3)nc2n1 | -6.02% |
| Nc1[nH][nH]c(=O)c1N=Nc1ccc2c(c1)OCO2 | 37.1% (active) |
| CCNC(=O)CSc1nc(-c2ccccc2)cs1 | 44% (active) |
| COc1ccccc1NC(=O)CN(c1ccccc1OC)S(=O)(=O)c1ccccc1 | -1.65% |
| COc1ccc(-c2nc3ccccc3n2CCC(C)C)cc1OC | -2.09% |
| CC(C)N(C(=O)c1ccc(-c2ccccc2F)cc1)C(C)C | -2.02% |
| O=C(Nc1ccc(Cl)cc1)c1ccsn1 | 50.1% (active) |

| SMILES | max response |
| --- | --- |
| c1ccc(-c2cnc(CN3CCN(c4ccccc4)CC3)o2)cc1 | 7.72% |
| CC1=C(C(N)=O)C(c2ccc(Br)cc2)n2ncnc2N1 (stereo not drawn) | -0.44% |
| O=C(NCCc1ccc(Cl)cc1)c1cccc(N2CCCC2=O)c1 | 21.3% (active) |
| Cc1cc(C)nc(N(C#N)CC(=O)Nc2ccccc2)n1 | -2.23% |
| CC(C)CNC(=O)c1cc(-c2ccc(Br)cc2)on1 | 36% (active) |
| COc1cc(C(=S)N2CCOCC2)ccc1O | -0.128% |
| COC(=O)CCCC1=CC2=C(c3ccccc3)C(=O)C(C)(OC(=O)C3CCCC3)C(=O)C2=CN1c1ccc(OC)cc1 (stereo not drawn) | -2.86% |
| CC(=O)Nc1ccc(C(=O)N(C2=NC(C)CS2)c2ccc(Cl)cc2)cc1 (stereo not drawn) | 28.7% (active) |
| O=C1C(=O)N(CCCO)C(c2ccccc2)/C1=C(\O)c1ccc(Br)cc1 (stereo not drawn) | 0.724% |
| CCC(=O)N1c2ccccc2NC2=C(C(=O)CCC2)C1c1ccco1 (stereo not drawn) | -5.4% |
| COc1ccc(NC(=S)N2CCc3cc(OC)c(OC)cc3C2)cc1 | 14.2% |
| CCOc1ccc(N2C(=O)CC(N(CCc3ccc(OC)c(OC)c3)C(=S)Nc3ccccc3)C2=O)cc1 (stereo not drawn) | 8.04% |
| COC(=O)CC(=O)N1CCN(c2ccc(Cl)c(Cl)c2)CC1 | 0.736% |
| CC(CC(=O)O)CC(=O)NNC(=O)c1cccc(Br)c1 (stereo not drawn) | -1.69% |
| COc1ccc(CCn2c(NN=C3CCCC3)nc3c2c(=O)[nH]c(=O)n3C)cc1 | 0.589% |
| COc1cc(-c2c(-c3ccc4c(c3)OCO4)noc2C)ccc1F | 31.7% (active) |
| Cc1cc(=O)cc(C)n1-c1ccc(Cl)c(Cl)c1 | -2.09% |
| CCOC(=O)CNC(=O)/C=C/c1c(Cl)cccc1Cl | -3.14% |
| O=C(Cc1cccc2ccccc12)Nc1ccc2oc(-c3ccccc3)nc2c1 | 51.7% (active) |
| COc1ccc(C(=O)Cc2cnn(-c3ccccc3)c2)c(O)c1 | 39.4% (active) |
| Cc1nc2c(C(=O)NCc3cccs3)cnn2c(C)c1Cc1ccc(F)cc1 | 0.665% |
| c1ccc(-n2ncc3c(N4CCCC4)ncnc32)cc1 | 8.89% |
| Cc1noc(C)c1S(=O)(=O)Nc1cc(C(F)(F)F)ccc1N1CCOCC1 | 1.06% |
| COC(C(=O)Nc1ccc(S(=O)(=O)Nc2ccc(C)c(C)c2)cc1)c1ccccc1 (stereo not drawn) | -1.18% |

| SMILES | max response |
| --- | --- |
| COc1ccc2[nH]c(=O)c(C3c4cc(OC)c(OC)cc4CCN3C(=O)c3ccco3)cc2c1 (stereo not drawn) | -3.91% |
| O=C(Nc1nc2ccccc2s1)c1ccc2c(c1)OCO2 | 16.2% (active) |
| O=C(Nc1ccc(-n2ccnc2P(=O)(O)c2ccccc2)cc1)c1ccccc1Br | 2.05% |
| Cc1c(C(=O)NC(=S)NCc2cccnc2)oc2ccccc12 | 6.33% |
| NC(=O)c1cc2ccccc2o/c1=N/NC(=O)c1cccc(F)c1 | 8.31% |
| CCn1cc(S(=O)(=O)c2cccc(C)c2)c(=O)c2cc(F)c(N3CCN(C)CC3)cc21 | -2.21% |
| Cc1ccc(C(C)C)cc1OCC(=O)Nc1ccccc1N1CCCC1 | -0.789% |
| CCc1c(C)nc2cc(C)[nH]n2c1=O | -1.78% |
| O=C(NCCCCc1ccccc1)C1CC(c2ccc([N+](=O)[O-])cc2)=NO1 (stereo not drawn) | 1.79% |
| CC(C)N1C(=S)SC(C)(C)C1n1oc(=O)n(-c2ccc(Cl)c(Cl)c2)c1=O (stereo not drawn) | -1.96% |
| O=C(Nc1ccc(F)cc1F)N1CCCN(CCOc2ccccc2)CC1 | -1.88% |
| CCCn1c(NC(=O)C23CC4CC(CC(O)(C4)C2)C3)nc2ccccc21 | -2.34% |
| O=C(Nc1ccc(F)cc1)c1ccc(S(=O)(=O)NCc2cccnc2)cc1 | 13% |
| Cc1ccc(CC2C(=O)N(c3ccc(F)cc3)C(=O)C2C)cc1 (stereo not drawn) | 7.99% |
| O=C(Nc1cccc2ccccc12)c1onc2c1CCCC2 | 43.2% (active) |
| Cc1ccc(N2C(=O)CC(NCc3ccc4c(c3)OCO4)C2=O)cc1Cl (stereo not drawn) | 24% (active) |
| O=C(Nc1ccc(F)cc1)c1cccnc1N1CCOCC1 | -3.65% |
| O=c1c2ccccc2nc2n1C(CSCc1cccc(C(F)(F)F)c1)CS2 (stereo not drawn) | 1.18% |
| COc1ccc(N=Nc2c(-c3ccc(OC)cc3)[nH]oc2=O)cc1 | -1.85% |
| O=C(CSc1nc2ccc(Nc3nc(N4CCOCC4)nc(N4CCOCC4)n3)cc2s1)NCc1ccco1 | -3.23% |
| CN(CCO)S(=O)(=O)c1ccc2c(c1)C(=O)c1cc(S(=O)(=O)N(C)CCO)ccc1-2 | -1.96% |
| Cc1nc2ccccc2c2oc(C(=O)NCC3CCCO3)cc12 (stereo not drawn) | -1.07% |
| Cc1ccc(S(=O)(=O)N(Cc2ccccc2)c2ccccn2)cc1[N+](=O)[O-] | 2.38% |
| CCOc1cc(N2CCOCC2)c(OCC)cc1NC(=O)c1cc(C)nc2ccccc12 | -1.57% |

| SMILES | max response |
| --- | --- |
| Cc1ccc(N(NC(=O)C(C)(C)O)C(=O)c2ccccc2)cc1C | -3.59% |
| COc1ccc(CN(C(=O)CSc2nnc(-c3ccc(OC)c(OC)c3)o2)c2ccc(F)cc2)cc1 | -0.972% |
| COc1ccc(NC(=O)/C(Cl)=C(/Cl)S(=O)Cc2ccc(C)cc2)cn1 (stereo not drawn) | -12.1% |
| Cn1nc(-c2ccccc2)c(-c2nc(-c3ccc(Cl)cc3)no2)c1Cl | 7.15% |
| Cc1cccc(Oc2c([N+](=O)[O-])c(=O)n(C)c3ccccc23)c1 | 6.49% |
| Brc1ccccc1CN1CCC(Cc2ccccc2)CC1 | -0.443% |
| CN1C(=O)/C(=C/c2ccc(C(=O)NC3CCCC3)cc2)Oc2ccccc21 | 7.07% |
| Cc1ccc([N+](=O)[O-])c(OCCCNCC(C)O)c1 (stereo not drawn) | 17.1% |
| CCOC(=O)C1=C(C)Nc2nc3ccccc3n2C1c1cccs1 (stereo not drawn) | -3.92% |
| Cc1cccc(NC(=O)c2nc(S(=O)(=O)Cc3ccccc3)ncc2Cl)c1 | 29% (active) |
| Cc1c(NC(=O)c2coc(=O)c(Br)c2)c(=O)n(-c2ccccc2)n1C | 10.1% |
| O=C(NNC(=O)c1cccnc1)Nc1ccccc1 | 4.83% |
| Cc1c(CCO)sc[n+]1CC(=O)OC12CC3CC(CC(C3)C1)C2 | -2.92% |
| CCCc1nc2ccccc2c(C(=O)OCC(=O)c2ccc3c(c2)NC(=O)CO3)c1CC | -2.81% |
| Cn1nc([N+](=O)[O-])nc1Sc1ccc(C(C)(C)C)cc1 | -3.02% |
| COc1cccc(C2CC(c3cccs3)=NN2C(=O)CSC2=NCCS2)c1OC (stereo not drawn) | -1.93% |
| CC(=O)NCCc1ccc(S(=O)(=O)Nc2ccc(C)c(S(=O)(=O)N3CCOCC3)c2)cc1 | -9.24% |
| CCOCCCNC(=O)c1cc2c(=O)n3ccccc3nc2s1 | 30.4% (active) |
| O=C(CC1SCCNC1=O)Nc1ccc(Cl)c(Cl)c1 (stereo not drawn) | 17.5% |
| C[C@@H](NC(=O)[C@@H]1Cc2ccccc2CN1)C(=O)NC1CCCC1 | -1.91% |
| CCNC(=O)c1sccc1-n1cccc1 | 2.68% |
